gsp antagonist: gsp mutant antagonism | gsp-mutant cells, cAMP HTRF, 30 min | Potency, µM (titrated, usually from 76.9 µM), without a hit: at the top dose activity change, negative = inhibition, actives largely listed as inhibitors | hit rate 0.4% among 340,000; calls by dose curve; cell line not stated here;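 further: intracellular cAMP measured with PDE inhibitor Ro 20-1724 present during compound exposure; on the % scale 0 is the no-effect control and ±100 the full control effect; nearly all actives have a fitted effect of over 65% in size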
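G418-selected cells were plated in DMEM/10% FBS for 16-24 h at 37C, then treated with compounds plus the PDE inhibitor […] (300 uM solution added) for 30 min at 37C. Intracellular cAMP was measured by HTRF after 30 min lysis at room temperature.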
12-LOX inh: blocks human arachidonate 12S-lipoxygenase | P18054 | purified 12hLO, xylenol orange hydroperoxide absorbance | Potency, µM (top dose mostly 108 µM), without a hit: at the highest dose activity change, negative = inhibition, most hits filed as inhibitors | hit rate 1.1% among 580,000 | AID 1671190; further: on the % scale 0 is the no-effect control and ±100 the full control effect
Target sequence (P18054 whole entry, looked up): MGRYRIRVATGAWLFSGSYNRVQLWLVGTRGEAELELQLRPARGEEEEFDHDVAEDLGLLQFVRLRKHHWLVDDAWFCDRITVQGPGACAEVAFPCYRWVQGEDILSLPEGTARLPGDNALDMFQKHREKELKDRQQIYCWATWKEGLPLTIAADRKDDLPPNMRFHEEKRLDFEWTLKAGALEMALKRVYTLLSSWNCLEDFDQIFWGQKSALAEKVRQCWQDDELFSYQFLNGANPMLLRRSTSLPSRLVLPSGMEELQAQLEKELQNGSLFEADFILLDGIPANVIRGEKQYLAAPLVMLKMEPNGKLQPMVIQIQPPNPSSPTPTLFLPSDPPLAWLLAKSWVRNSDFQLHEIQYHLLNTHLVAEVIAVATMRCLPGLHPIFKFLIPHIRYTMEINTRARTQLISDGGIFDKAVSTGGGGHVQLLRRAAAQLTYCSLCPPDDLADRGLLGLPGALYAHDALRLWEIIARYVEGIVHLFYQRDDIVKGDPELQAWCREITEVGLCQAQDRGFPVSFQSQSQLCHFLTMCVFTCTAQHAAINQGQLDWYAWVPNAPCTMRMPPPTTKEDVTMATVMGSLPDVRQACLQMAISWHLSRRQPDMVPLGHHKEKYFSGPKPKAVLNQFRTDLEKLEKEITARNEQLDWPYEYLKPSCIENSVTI
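Hydroperoxide product was detected by ferrous iron/xylenol orange as the 573 to 405 nm absorbance ratio. Arachidonic acid at 40 uM (final) was turned over for 30 min at room temperature by 150 nM human 12hLO, pH 7.0 Hepes buffer, after 15 min compound preincubation.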
Mito fusion act: blocks mitochondrial division or promotes mitochondrial fusion | S. cerevisiae fusion-defective mutant growth rescue, CellTiterGlo 48 h | Potency, µM (titrated, usually from 46.1 µM), inactives show top-dose growth rescue (activation), hits mostly activators | hit rate 0.23% among 320,000; further: % of control where 0% means no effect; nearly all actives have a fitted effect of over 45% in size
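S. cerevisiae fusion-defective temperature-sensitive mutants (e.g. fzo1-1, mgm1-5) grown 48 h at 37C in YPEG (ethanol/glycerol non-fermentable) medium with 23 nl compound per well; growth rescue read as CellTiterGlo luminescence.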
FUS suppressor: rescues growth of FUS-expressing yeast; Potency, µM (series often up to 76.6 µM), hits mostly activators; hit rate 0.24% among 390,000; S. cerevisiae FUS-expressing, growth rescue, OD600, 24 h;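 further: plate controls were DMSO vehicle for no effect and reference control for full effect; nearly all actives have a fitted effect of over 55% in size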
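Galactose (2%) drives FUS expression in yeast precultured in raffinose; seeding density OD 0.005. Test compounds incubated 24hr at 30C and 99% humidity before absorbance at 600 nm was measured.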
gsp agonist: gsp mutant agonism; AID 624287; hit rate 0.13% among 340,000; gsp mutant cells, cAMP HTRF, 30 min; Potency, µM (top dose mostly 76.9 µM), for inactives: at the highest dose activation (cAMP increase), actives largely listed as activators; active means well fitted activation curve with a large enough effect; inconclusive means small, poorly fitted or top-dose-only effect, or another doubt; inactive means no such curve, though single readings can be large or run the other way; cell line not stated here;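 further: phosphodiesterase inhibitor Ro 20-1724 added with compounds to block cAMP breakdown; nearly all actives have a fitted effect of over 60% in size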
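Cells in DMEM/10% FBS with G418 were pretreated with compounds in DMSO plus […] (300 uM stock) for 30 min at 37C. cAMP was measured by HTRF (cAMP-d2 plus anti-cAMP antibody-K) after 30 min at room temperature.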
Numbers without * were called inactive; i = inactive; ? = inconclusive; nt = no result shown; ! = not active in a repeat; [ ] = remark or other dose. Hits are enriched below; roughly 1.6% of the tested compounds scored in any of these assays. Unless noted, the call rests on the fitted dose curve; in most records, active means well fitted curve in the direction sought with a large enough effect; inconclusive means small, poorly fitted or top-dose-only effect, or another doubt; inactive means no such curve, though single readings can be large; an effect the other way counts as inactive or inconclusive. Potency means the concentration at half of the fitted maximal effect.

SMILES | gsp antagonist | 12-LOX inh | Mito fusion act | FUS suppressor | gsp agonist
O=c1[nH]c(=S)n(CCC2=CCCCC2)c(O)c1C=NCCCn1ccnc1 | -7% | -13% | 3% | i | 0%
CCn1cc(C(=O)O)c(=O)c2ccc(C)nc21 | 4% | ? | 5.8µM*! | i | nt
N#CC(C#N)=Cc1ccc(C=C(C#N)C#N)cc1 | -13% | ? | -2% | i | -16%
Cc1oc(-c2ccccc2)nc1CN1C(=O)CN=C(c2ccccc2)c2ccccc21 | ? | ? | 13µM* | i | 1%
C[N+]12CCC(CC1)C(C(O)(c1ccccc1)c1cccs1)C2 (stereo not drawn) | 4% | 45µM* | -4% | i | 11%
Cc1ccc(S(=O)(=O)Oc2ccccc2C=C2C(=O)N(C)C(=O)N(C)C2=O)cc1 | 0% | 45µM* | -3% | i | 4%
Cc1ccc(N2C(=O)NC(=O)/C(=C\C=C\c3ccco3)C2=O)cc1C | -4% | 40µM* | -1% | i | 3%[15.4 µM]
C=C(C)[C@H]1Cc2c(ccc3c2O[C@@H]2COc4cc(OC)c(OC)cc4[C@@H]2C3=O)O1 | nt | ? | 18µM* | nt | nt
O=c1c2ccccc2nc(/C=C/c2ccccc2F)n1-c1ccccc1O | -23% | 11µM* | 27% | i | -77%
O=C(Cc1ccc(F)cc1F)N1CCN(Cc2ccccc2)CC(O)C1 (stereo not drawn) | nt | 59% | nt | nt | nt
CC[N+]12CCC(CC1)C(=C(c1ccccc1)c1ccccc1)C2 | 11% | -17% | -2% | nt | 3%
CCn1cc(C(=O)NCc2ccccc2)c2ccccc21 | -2% | -2% | -15% | i | 21%
O=C(C1CCCC1)N1[C@H]2CC[C@@H]1c1cnc(-c3ccc(F)cc3)nc1C2 | nt | 12% | nt | nt | nt
O=C1NC(=O)N(c2ccccc2)C(=O)/C1=C/C=C/c1ccco1 | -20% | ? | -2% | i | -23%
COc1cc(O)c(C(=O)O)c(-c2cc(O)c(O)cc2C)c1 | 0% | 3.2µM* | -13% | i | -69%
Clc1ccc(N2CCN(CC3[C@H]4CNC[C@@H]34)CC2)nc1 (stereo partly drawn) | nt | 32µM* | nt | nt | nt
Cc1cccc(-n2c(O)c(/C=N/Nc3nc4c(c(=O)n(C)c(=O)n4C)n3C)c(=O)[nH]c2=S)c1 | -9% | 32µM* | -4% | nt | ?
Cc1ccccc1-c1nc(CN2C(=O)CN=C(c3ccccc3)c3ccccc32)c(C)o1 | nt | -21% | nt | i | nt
Cc1[nH]c2ccccc2c1CCNCc1cccnc1 | 9% | ? | -11% | i | 3%
C=C(CC1CC(O)[C@]2(C)OC3CC4OC5C[C@]6(C)O[C@]7(C)CCC8OC9C[C@]%10(C)OC%11C(C)=CC(=O)OC%11CC%10OC9C[C@@H](C)C8OC7CC6O[C@]5(C)C/C=C\C4OC3CC2O1)C(=O)O (stereo partly drawn) | -1% | -39% | -3% | ? | -5%
CC(C)(C)c1ccc(O)c(N=Cc2c(O)ccc3ccccc23)c1 | -12% | 7.9µM* | -1% | i | -13%
Cc1cc(/C=C2\C(=O)NC(=O)N(Cc3ccco3)C2=O)c(C)n1-c1ccc(O)cc1 | ? | 35µM* | -8% | ? | -5%
Cc1ccsc1C(=O)N1CCC2(CC1)NCc1ccccc1-n1ccnc12 | nt | 2% | nt | nt | nt
O=C(N/N=C/c1c(O)n(CCC2=CCCCC2)c(=S)[nH]c1=O)c1ccccc1 | -2% | 28µM* | 4% | i | -87%
Cc1nc(-c2ccccc2Br)cc([C@H]2CN3CC[C@H]2C[C@@H]3CNC(=O)Nc2cccc(C#N)c2)n1 | nt | 28µM* | nt | nt | nt
SMILES | gsp antagonist | 12-LOX inh | Mito fusion act | FUS suppressor | gsp agonist
O=C1NC(=O)N(Cc2ccco2)C(=O)/C1=C/C=C/c1ccco1 | ? | 40µM* | -3% | ? | -4%
COC(=O)N1CCC2(C1)N=C(c1cccnc1)C(=O)N2 (stereo not drawn) | nt | 38%[176 µM] | nt | nt | nt
Clc1ccc(COC(Cn2ccnc2)c2ccc(Cl)cc2Cl)cc1 (stereo not drawn) | -29% | ? | 3.2µM* | i | nt
CN1CCN(c2ccc(C#N)cn2)CC1 | nt | 23% | nt | nt | nt
O=C(NCc1ccc(F)cc1)[C@H]1CN2CCC1C[C@@H]2Cn1cc(COc2ccccc2)nn1 (stereo partly drawn) | nt | 18% | nt | nt | nt
O=C1NC(=O)N(Cc2ccccc2)C(=O)/C1=C\C=C\c1ccco1 | 4% | 40µM* | -12% | i | 1%[15.4 µM]
C[N+]1(C)C2CC[C@H]1CC(OC(=O)C(CO)c1ccccc1)C2 (stereo partly drawn) | -3% | -8% | -5% | i | nt
N[C@@H](Cc1ccc(Oc2cc(I)c(O)c(I)c2)c(I)c1)C(=O)O | nt | 5.1µM* | nt | nt | nt
Cn1nc(-c2ccccc2)cc1[C@H]1CN2CC[C@H]1C[C@@H]2CNC(=O)Nc1ccccc1 | nt | -3%[176 µM] | nt | nt | nt
O=c1[nH]c(=O)n(CCC2=CCCCC2)c(O)c1C=NCCCn1ccnc1 | 12% | 17% | 3% | 13µM* | 11%
O=C(c1ccccc1)C(CN1CCCC1)c1ccccc1 (stereo not drawn) | -4% | -13% | -13% | i | 6%
CCC(CC)C(=O)NC[C@H]1C[C@@H]2CCN1C[C@@H]2c1cc(-c2ccccc2Br)nc(C)n1 | nt | 21% | nt | nt | nt
C=CCN1C(=O)/C(=C/c2ccc(Br)s2)C(=O)NC1=S | ? | 5.6µM* | 1% | i | 7%
Cc1ccc(-n2c(C)cc(/C=C3/C(=O)NC(=O)N(Cc4ccco4)C3=O)c2C)cc1 | -4% | ? | -1% | i | -4%[15.4 µM]
c1nc(N2C[C@@H](c3ccc4c(c3)OCO4)[C@@H]3[C@H]2C2CCN3CC2)c2[nH]cnc2n1 | nt | 46% | nt | nt | nt
NC(=O)c1cn(C2OC(CO)C(O)C2O)c2ncnc(N)c12 (stereo not drawn) | -15% | 18µM*! | -12% | i | 15%
O=c1[nH]c2ccccc2n1C1CCN(C(c2ccccc2OC(F)(F)F)c2nnnn2Cc2ccccc2)CC1 (stereo not drawn) | nt | -17% | nt | 20µM* | nt
NC(=O)c1cn(C2CCCCC2)c2ccccc2c1=O | -4% | -6% | 15% | i | -13%
CC1=CC(=O)OC2CC3OC4C[C@@H](C)C5OC6CC7O[C@]8(C)C/C=C\C9OC%10CC%11OC(CC(C)C%12OCCO%12)CC(O)[C@]%11(C)OC%10CC9OC8C[C@]7(C)O[C@]6(C)CCC5OC4C[C@]3(C)OC12 (stereo partly drawn) | 2% | nt | nt | 10µM* | nt

Screening results: PubChem BioAssay, National Center for Advancing Translational Sciences (NCATS)
